# In the supplement of paper PMC10037445:
# In all, about 2,900 compounds were measured (“NF-kB SEAP reporter activity, fold change vs agonist alone”: median about 0.99, highest 2% from about 2.6 on). The sample holds the highest values, similar compounds and a random draw of the others, so the mix is not that of the screen.
# Columns and labels:
# RAW-Dual [1] = experiment: NF-kB SEAP reporter activity, fold change vs agonist alone; higher = enhanced NF-kB activity
# Method in brief: (§1)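 Cytotoxic wells were those whose IncuCyte confluency was below 70% of agonist controls in both mask sets. The cells were RAW-Dual macrophages at 50,000 cells/well in DMEM on 384-well plates, dosed with 50 nL of library stock by pin tool, stimulated with a PRR agonist 1 h later, and kept at 37 °C, 5% CO2 for 20 hours. IRF and NF-κB reporter activity, as fold change over agonist-alone wells, came from supernatant read by QuantiLuc luminescence and QuantiBlue absorbance, respectively.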
# RAW-Dual [2] = experiment: NF-kB SEAP reporter activity, fold change vs agonist alone; cytotoxicity flag (confluency mask): not cytotoxic; higher = enhanced NF-kB activity
# Method in brief: as §1
# RAW-Dual [3] = experiment: NF-kB SEAP reporter activity, fold change vs agonist alone; cytotoxicity flag (confluency mask): cytotoxic (confluency <70% of control); higher = enhanced NF-kB activity
# Method in brief: as §1
# [4] = library stock concentration (final ~1000-fold dilution): 10 mM, cytotoxicity flag (confluency mask): not cytotoxic, agonist: Imiquimod (TLR7) […]
# [5] = library stock concentration (final ~1000-fold dilution): 10 mM, cytotoxicity flag (confluency mask): not cytotoxic, agonist: MPLA (TLR4) […]
# [6] = agonist: ODN 1826 (TLR9) 0.5 ug/mL
# [7] = agonist: Pam2CSK4 (TLR2/6) 0.1 ug/mL
# [8] = agonist: Pam3CSK4 (TLR2/1) 0.1 ug/mL
# [9] = library stock concentration (final ~1000-fold dilution): 10 mM, cytotoxicity flag (confluency mask): cytotoxic (confluency <70% of control), agonist: Imiquimod (TLR7) […]
# [10] = library stock concentration (final ~1000-fold dilution): 10 mM, cytotoxicity flag (confluency mask): cytotoxic (confluency <70% of control), agonist: MPLA (TLR4) […]
compound,measurement,setting,value
CC(C)CC(NC(=O)C(NC(=O)c1cccc(-c2ccccc2)n1)C(C)O)B(O)O (stereo not drawn),NF-kB SEAP reporter activity,RAW-Dual [1]; [4],2.29
same,NF-kB SEAP reporter activity,RAW-Dual [1]; [5],0.997
CC(C)CC(NC(=O)C(NC(=O)c1cccc(-c2ccccc2)n1)C(C)O)B(O)O (stereo not drawn) (library stock concentration (final ~1000-fold dilution): 10 mM),NF-kB SEAP reporter activity,RAW-Dual [2]; agonist: LPS (TLR4) 0.1 ug/mL,0.629
same,NF-kB SEAP reporter activity,RAW-Dual [2]; [6],1.53
same,NF-kB SEAP reporter activity,RAW-Dual [2]; [7],0.976
same,NF-kB SEAP reporter activity,RAW-Dual [2]; [8],0.594
CCOC(=O)/C=C/c1ccc(O)c(OC)c1,NF-kB SEAP reporter activity,RAW-Dual [1]; [4],1.08
same,NF-kB SEAP reporter activity,RAW-Dual [1]; [5],1.2
CCOC(=O)/C=C/c1ccc(O)c(OC)c1 (library stock concentration (final ~1000-fold dilution): 10 mM),NF-kB SEAP reporter activity,RAW-Dual [2]; agonist: LPS (TLR4) 0.1 ug/mL,0.998
same,NF-kB SEAP reporter activity,RAW-Dual [2]; [6],1.03
same,NF-kB SEAP reporter activity,RAW-Dual [2]; [7],0.959
same,NF-kB SEAP reporter activity,RAW-Dual [2]; [8],1.07
COc1ncc(-c2ccc3nccc(-c4ccnnc4)c3c2)cc1NS(=O)(=O)c1ccc(F)cc1F (library stock concentration (final ~1000-fold dilution): 10 mM),NF-kB SEAP reporter activity,RAW-Dual [2]; agonist: LPS (TLR4) 0.1 ug/mL,6.18
same,NF-kB SEAP reporter activity,RAW-Dual [2]; [6],0.959
same,NF-kB SEAP reporter activity,RAW-Dual [2]; [7],2.26
same,NF-kB SEAP reporter activity,RAW-Dual [2]; [8],0.801
COc1cc2nccc(Oc3ccc(NC(=O)Nc4ccc(F)cc4F)c(F)c3)c2cc1OC,NF-kB SEAP reporter activity,RAW-Dual [1]; [9],0.799
same,NF-kB SEAP reporter activity,RAW-Dual [1]; [10],0.975
COc1ncc(-c2ccc3nccc(-c4ccnnc4)c3c2)cc1NS(=O)(=O)c1ccc(F)cc1F,NF-kB SEAP reporter activity,RAW-Dual [1]; [4],0.912
same,NF-kB SEAP reporter activity,RAW-Dual [1]; [5],0.957
COc1cc2nccc(Oc3ccc(NC(=O)Nc4ccc(F)cc4F)c(F)c3)c2cc1OC (library stock concentration (final ~1000-fold dilution): 10 mM),NF-kB SEAP reporter activity,RAW-Dual [3]; agonist: LPS (TLR4) 0.1 ug/mL,0.806
same,NF-kB SEAP reporter activity,RAW-Dual [3]; [6],0.587
same,NF-kB SEAP reporter activity,RAW-Dual [3]; [7],0.463
same,NF-kB SEAP reporter activity,RAW-Dual [3]; [8],0.717
CC1CNCCCN1S(=O)(=O)c1cccc2cncc(F)c12.Cl.O.O (stereo not drawn),NF-kB SEAP reporter activity,RAW-Dual [1]; [4],1.01
same,NF-kB SEAP reporter activity,RAW-Dual [1]; [5],1.08
CC1CNCCCN1S(=O)(=O)c1cccc2cncc(F)c12.Cl.O.O (stereo not drawn) (library stock concentration (final ~1000-fold dilution): 10 mM),NF-kB SEAP reporter activity,RAW-Dual [2]; agonist: LPS (TLR4) 0.1 ug/mL,1.11
same,NF-kB SEAP reporter activity,RAW-Dual [2]; [6],0.99
same,NF-kB SEAP reporter activity,RAW-Dual [2]; [7],1.27
same,NF-kB SEAP reporter activity,RAW-Dual [2]; [8],1.5
COC(=O)NC(C(=O)N1CCCC1c1ncc(-c2ccc(-c3ccc(-c4cnc(C5CCCN5C(=O)C(NC(=O)OC)C(C)C)[nH]4)cc3)cc2)[nH]1)C(C)C.Cl.Cl (stereo not drawn) (library stock concentration (final ~1000-fold dilution): 10 mM),NF-kB SEAP reporter activity,RAW-Dual [2]; agonist: LPS (TLR4) 0.1 ug/mL,1.85
same,NF-kB SEAP reporter activity,RAW-Dual [2]; [6],0.91
same,NF-kB SEAP reporter activity,RAW-Dual [2]; [7],1.02
same,NF-kB SEAP reporter activity,RAW-Dual [2]; [8],0.606
COC(=O)NC(C(=O)N1CCCC1c1ncc(-c2ccc(-c3ccc(-c4cnc(C5CCCN5C(=O)C(NC(=O)OC)C(C)C)[nH]4)cc3)cc2)[nH]1)C(C)C.Cl.Cl (stereo not drawn),NF-kB SEAP reporter activity,RAW-Dual [1]; [5],1.76
CC(C)CN(CC(O)C(Cc1ccccc1)NC(=O)OC1CCOC1)S(=O)(=O)c1ccc(N)cc1 (stereo not drawn),NF-kB SEAP reporter activity,RAW-Dual [1]; [4],1.3
same,NF-kB SEAP reporter activity,RAW-Dual [1]; [5],1.6
CC(C)CN(CC(O)C(Cc1ccccc1)NC(=O)OC1CCOC1)S(=O)(=O)c1ccc(N)cc1 (stereo not drawn) (library stock concentration (final ~1000-fold dilution): 10 mM),NF-kB SEAP reporter activity,RAW-Dual [2]; agonist: LPS (TLR4) 0.1 ug/mL,1.41
same,NF-kB SEAP reporter activity,RAW-Dual [2]; [6],1.74
same,NF-kB SEAP reporter activity,RAW-Dual [2]; [7],1.45
same,NF-kB SEAP reporter activity,RAW-Dual [2]; [8],1.32
CC1CCOC2Cn3cc(C(=O)NCc4ccc(F)cc4F)c(=O)c(O)c3C(=O)N12 (stereo not drawn) (library stock concentration (final ~1000-fold dilution): 10 mM),NF-kB SEAP reporter activity,RAW-Dual [2]; agonist: LPS (TLR4) 0.1 ug/mL,0.989
same,NF-kB SEAP reporter activity,RAW-Dual [2]; [6],0.999
same,NF-kB SEAP reporter activity,RAW-Dual [2]; [7],1.09
same,NF-kB SEAP reporter activity,RAW-Dual [2]; [8],0.921
CC1CCOC2Cn3cc(C(=O)NCc4ccc(F)cc4F)c(=O)c(O)c3C(=O)N12 (stereo not drawn) (library stock concentration (final ~1000-fold dilution): 2 mM),NF-kB SEAP reporter activity,RAW-Dual [2]; agonist: LPS (TLR4) 0.1 ug/mL,1.23
same,NF-kB SEAP reporter activity,RAW-Dual [2]; [6],0.967
same,NF-kB SEAP reporter activity,RAW-Dual [2]; [7],0.958
same,NF-kB SEAP reporter activity,RAW-Dual [2]; [8],0.873
CC1CCOC2Cn3cc(C(=O)NCc4ccc(F)cc4F)c(=O)c(O)c3C(=O)N12 (stereo not drawn),NF-kB SEAP reporter activity,"RAW-Dual [1]; library stock concentration (final ~1000-fold dilution): 2 mM, cytotoxicity flag (confluency mask): not cytotoxic, agonist: MPLA (TLR4) […]",0.994
same,NF-kB SEAP reporter activity,RAW-Dual [1]; [4],1.18
same,NF-kB SEAP reporter activity,RAW-Dual [1]; [5],0.999
CCOC(=O)C(CCc1ccccc1)NC1CCc2ccccc2N(CC(=O)O)C1=O.Cl (stereo not drawn),NF-kB SEAP reporter activity,RAW-Dual [1]; [4],0.99
same,NF-kB SEAP reporter activity,RAW-Dual [1]; [5],0.958
CCOC(=O)C(CCc1ccccc1)NC1CCc2ccccc2N(CC(=O)O)C1=O.Cl (stereo not drawn) (library stock concentration (final ~1000-fold dilution): 10 mM),NF-kB SEAP reporter activity,RAW-Dual [2]; agonist: LPS (TLR4) 0.1 ug/mL,0.997
same,NF-kB SEAP reporter activity,RAW-Dual [2]; [6],0.98
same,NF-kB SEAP reporter activity,RAW-Dual [2]; [7],1.03
same,NF-kB SEAP reporter activity,RAW-Dual [2]; [8],0.994
CC(C(=O)O)c1ccc(C(=O)c2cccs2)cc1 (stereo not drawn),NF-kB SEAP reporter activity,RAW-Dual [1]; [4],0.601
same,NF-kB SEAP reporter activity,RAW-Dual [1]; [5],0.825
COC(=O)Nc1nc2ccc(C(=O)c3cccs3)cc2[nH]1 (library stock concentration (final ~1000-fold dilution): 10 mM),NF-kB SEAP reporter activity,RAW-Dual [3]; agonist: LPS (TLR4) 0.1 ug/mL,2.52
same,NF-kB SEAP reporter activity,RAW-Dual [3]; [6],3.14
same,NF-kB SEAP reporter activity,RAW-Dual [3]; [7],1.85
same,NF-kB SEAP reporter activity,RAW-Dual [3]; [8],1.76
CC(C(=O)O)c1ccc(C(=O)c2cccs2)cc1 (stereo not drawn) (library stock concentration (final ~1000-fold dilution): 10 mM),NF-kB SEAP reporter activity,RAW-Dual [2]; agonist: LPS (TLR4) 0.1 ug/mL,1.19
same,NF-kB SEAP reporter activity,RAW-Dual [2]; [6],0.999
same,NF-kB SEAP reporter activity,RAW-Dual [2]; [7],1.06
same,NF-kB SEAP reporter activity,RAW-Dual [2]; [8],1.07
COC(=O)Nc1nc2ccc(C(=O)c3cccs3)cc2[nH]1,NF-kB SEAP reporter activity,RAW-Dual [1]; [9],2.68
same,NF-kB SEAP reporter activity,RAW-Dual [1]; [10],2.1
CCCS(=O)c1ccc2nc(NC(=O)OC)[nH]c2c1 (stereo not drawn),NF-kB SEAP reporter activity,RAW-Dual [1]; [4],1.04
same,NF-kB SEAP reporter activity,RAW-Dual [1]; [5],0.808
CCCS(=O)c1ccc2nc(NC(=O)OC)[nH]c2c1 (stereo not drawn) (library stock concentration (final ~1000-fold dilution): 10 mM),NF-kB SEAP reporter activity,RAW-Dual [2]; agonist: LPS (TLR4) 0.1 ug/mL,1.06
same,NF-kB SEAP reporter activity,RAW-Dual [2]; [6],0.948
same,NF-kB SEAP reporter activity,RAW-Dual [2]; [7],1.05
same,NF-kB SEAP reporter activity,RAW-Dual [2]; [8],1.09
CCCS(=O)(=O)NC1CC(N(C)c2ncnc3[nH]ccc23)C1 (stereo not drawn),NF-kB SEAP reporter activity,RAW-Dual [1]; [4],0.73
same,NF-kB SEAP reporter activity,RAW-Dual [1]; [5],0.764
